From PubChem BioAssay (NCATS) come the findings set out here.

Where “and” joins values, the source holds several entries; their conditions need not be identical. Equal entries are not always repeated. Results filed as inconclusive are left out. A number with no mark means an inactive call. Calls of active or inactive are those of the source. Calls come from the whole dose curve; as a rule, active = well fitted inhibition curve with a large enough effect; inconclusive = small, poorly fitted or top-dose-only effect; inactive = flat fitted curve, though single readings scatter.

In assay [1] the test system is HaCat. Description: Cytotoxic Profiling of Annotated Libraries Using Quantitative High-Throughput Screening (AID 1296008). For max response: % is set by controls: 0 for no effect and ±100 for the full control effect. Note: potency is the fitted concentration of half-maximal effect. The conditions noted are these: Five cell lines viability, CellTiter-Glo ATP luminescence, 48-72 h; max response: stronger effect = lower value. The method, boiled down: (§1)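 Cytotoxicity was measured as CellTiter-Glo ATP luminescence, read after 10 min at room temperature. Compound treatment of the cells lasted 48 or 72 hr at 37 degrees Celsius in a qHTS format.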
In general terms: In ATP-based viability assays light output follows the ATP content of the culture.

For the next assay, the system named is NIH3T3. The assay is described as above. The conditions noted are these: Five cell lines viability, CellTiter-Glo ATP luminescence, 48-72 h; max response: stronger effect = lower value. The method, boiled down:
as §1

A further assay has as its system KB-3-1. Described as above. The conditions noted are these: Five cell lines viability, CellTiter-Glo ATP luminescence, 48-72 h; max response: stronger effect = lower value. In short, it runs like this:
as §1

The test system of the next assay is HEK293. Described as above. The conditions noted are these: Five cell lines viability, CellTiter-Glo ATP luminescence, 48-72 h; max response: stronger effect = lower value. The method, boiled down: as §1
In a further assay the test system is W2. The experiment in a line: qHTS profiling for inhibitors of Plasmodium falciparum proliferation (AID 504749). Note: potency is the fitted concentration of half-maximal effect. To be noted: P. falciparum in erythrocytes, SYBR Green DNA, 72 h; series mostly up to 28.7 µM. In short, it runs like this: (§2)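 In a 72 h erythrocytic culture (37 C, humidified, 5% CO2) at 2.5% hematocrit and 0.3% starting parasitemia, compounds were tested; SYBR Green I in detergent lysis buffer stained parasite DNA overnight.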

The test system of the next assay is TAB109. The description is as above. The conditions noted are these: P. falciparum in erythrocytes, SYBR Green DNA, 72 h; series mostly up to 28.7 µM. The method, boiled down: as §2
In a further assay the test system is TAB113. The assay is described as above. To be noted: P. falciparum in erythrocytes, SYBR Green DNA, 72 h; series mostly up to 28.7 µM. The method, boiled down: as §2
The next assay deals with TAB165. The description is as above. The conditions noted are these: P. falciparum in erythrocytes, SYBR Green DNA, 72 h; series mostly up to 28.7 µM. The method, boiled down: as §2
The test system of assay [2] is HACAT. Description: qHTS assay to identify novel small-molecules to repurpose for Merkel cell carcinoma treatment (AID 1296009). To be noted: MCC and control cell lines, CellTiter-Glo viability, 72 h; at 44.8 µM (top of the series) unless noted. In short, it runs like this: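 Cell viability measured by CellTiter-Glo following 72 hr compound treatment at 37 degree celsius, with NPC and MIPE libraries tested in 8- and 11-point concentration series.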
Note: nearly all actives have a fitted effect of over 60% in size.

`CN(C)CCCNC(=O)c1ccc(-c2cc(O)c3ncccc3c2)cc1`: the max response was -4.67% in the assay on HaCat [1] and -2.36% in the assay with NIH3T3.
For the compound `CN(C)CC[C@H](CSc1ccccc1)Nc1ccc(S(=O)(=O)NC(=O)c2ccc(N3CCN(Cc4ccccc4-c4ccc(Cl)cc4)CC3)cc2)cc1[N+](=O)[O-]`, in the assay with HaCat [1], the Potency was 18.7 µM (active). Moreover, in the assay on KB-3-1, the max response is 2.51%.
Consider `O=C(Nc1ncc(SCCN2CCCC2)s1)[C@]1(c2ccc(S(=O)(=O)C3CC3)cc2)C[C@@H]1C1CCCCC1`, for which the Potency with HEK293 was 16.6 µM (active); with NIH3T3, 23.5 µM (active).
With `CNC(=O)[C@H](Cc1ccccc1)NC(=O)[C@H](CC(C)C)[C@H](CSc1cccs1)C(=O)NO`, in the assay with HaCat [1], the Potency is 13.2 µM (active). In addition, the max response was 2.61% in the assay on KB-3-1 and 0.205% with NIH3T3.
With `O=C(Nc1cccc(Cl)c1)Nc1ncc(CCNc2ncnc3ccsc23)s1`, the Potency in the assay with HaCat [1] is 2.09 µM (active).
Consider `COc1c(C)c2c(c(O)c1CC=C(C)CCC(=O)O)C(=O)OC2`, for which, in the assay with HaCat [1], the max response was -8.02%. Moreover, in the assay with NIH3T3, the Potency was 3.72 µM (active).
As to `CNc1nc(-c2ccc3c(N)n[nH]c3c2)cc(N2C[C@@H](C(=O)NC3CCCCC3)CC[C@@H]2C)n1`, the max response with HaCat [1] is -5.08%.
For the compound `Cc1cccc(-c2[nH]c(C(C)(C)C)nc2-c2ccc3c(c2)OCO3)n1`, the max response in the assay with HaCat [1] is -21.5%. Also, the Potency in the assay on NIH3T3 was 7.43 µM (active).
Regarding `Fc1ccc(C(c2ccc(F)cc2)N2CCN(CC=Cc3ccccc3)CC2)cc1`, the Potency in the assay on W2 is 8.49 µM (active).
For the compound `COc1cc2c(cc1Cc1cccc(Cl)c1F)c(=O)c(C(=O)O)cn2[C@H](CO)C(C)C`, in the assay with HaCat [1], the max response was -24.6%.
On to `CN[C@H]1[C@@H](O[C@@H]2[C@H](O[C@@H]3[C@@H](O)[C@@H](O)[C@@H](N=C(N)N)[C@@H](O)[C@@H]3N=C(N)N)O[C@H](C)[C@@]2(O)C=O)O[C@@H](CO)[C@@H](O)[C@H]1O`, for which the call with KB-3-1 was inactive.
`NC(=O)c1noc([C@H](CCCC2CCCCC2)CC(=O)NO)n1`: the max response with KB-3-1 is -19.6% and 9.75%. In addition, the Potency in the assay with NIH3T3 is 18.7 µM (active) and 16.4 µM (active).
With `CN(C)S(=O)(=O)c1ccc2c(c1)C(=Cc1cc3c([nH]1)CCCC3)C(=O)N2`, in the assay on KB-3-1, the max response is -0.966%.
Turning to `CO[C@H]1O[C@@H]2O[C@@]3(C)CC[C@@H]4[C@@H](C)CC[C@@H]([C@H]1C)[C@@]24OO3`, the max response in the assay with HaCat [1] is -9.33%. Also, the call in the assay on KB-3-1 and in the assay with NIH3T3 was inactive.
Turning to `CC(C)c1c(C(=O)Nc2ccccc2)c(-c2ccccc2)c(-c2ccc(F)cc2)n1CC[C@H](O)C[C@@H](O)CC(=O)O`, the Potency in the assay on HaCat [1] was 20.9 µM (active). For the same compound, the max response in the assay on NIH3T3 was -10.9%.
`Clc1ccc(COC(Cn2ccnc2)c2ccc(Cl)cc2Cl)c(Cl)c1` (centres undefined): the Potency was 3.98 µM (active) in the assay with TAB109, 3.16 µM (active) in the assay on TAB113, 1 µM (active) in the assay on TAB165 and 2.28 µM (active) with W2.
Regarding `CN1CCC[C@H]1CCO[C@](C)(c1ccccc1)c1ccc(Cl)cc1`, the call in the assay on HaCat [1] and in the assay with HACAT [2] was inactive. The results for the max response in the assay with KB-3-1 and in the assay on NIH3T3 were -5.55% and -18.8%, respectively.
